Screening data (PubChem)
Shh pathway inh – Sonic Hedgehog pathway inhibition | Shh-LIGHT2 Gli-luciferase reporter, 30 h | inhibition, % (concentration not given with the values) | 2.1% of 22,000 active | AID 2313;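 active = mean inhibition across valid replicates above about 65%, limit read from the data; inconclusive = mean under the limit, yet half or more replicates past it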;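 also: pathway switched on by Shh-conditioned medium diluted 1 in 25 in low serum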
NOMO-1 viab – STK33 inhibitor candidate reducing NOMO-1 cell viability. NOMO-1 AML viability, CellTiter-Glo luminescence, 72 h. 7.5% of 37,000 active. inhibition, % (no concentration beside the values); in the data active = inhibition above about 80%; inconclusive = no clear call, values can overlap the other calls
PD-1 reversal – reversal of PD-1 mediated T-cell inhibition; AID 2316; activation, % (concentration not given with the values); 29,000 tested, under 10 active; primary human CD4 T cells, PD-L1 beads, CellTiter-Glo 96 h; call rule not given here
Numbers stand for hits; – = inactive; ? = inconclusive; · = no result shown. Most compounds without a hit are left out; they make up all but 7.7% or so of the library.

SMILES	Shh pathway inh	NOMO-1 viab	PD-1 reversal
COc1ccc(NC(=O)Nc2cccc3c2O[C@@H](CN(C)Cc2ccc(Oc4ccccc4)cc2)[C@@H](C)CN([C@H](C)CO)C3=O)cc1	–	117	–
C[C@@H]1O[C@@H](O[C@@H]2[C@@H](O)[C@H](OCCc3ccc(O)c(O)c3)O[C@H](CO[C@@H]3OC[C@](O)(CO)[C@H]3O)[C@H]2OC(=O)/C=C/c2ccc(O)c(O)c2)[C@H](O[C@@H]2OC[C@H](O)[C@H](O)[C@H]2O)[C@H](O)[C@H]1O	–	–	–
C[C@@H]1CN([C@H](C)CO)C(=O)c2cc(NC(=O)NC3CCCCC3)ccc2O[C@H]1CN(C)Cc1ccc(Oc2ccccc2)cc1	·	?	–
COc1ccc(S(=O)(=O)N(C)C[C@@H]2Oc3ccc(NC(=O)Nc4ccc(C(F)(F)F)cc4)cc3CC(=O)N([C@@H](C)CO)C[C@@H]2C)cc1	–	102.2	–
CCOC(=O)CSc1nnc2c(n1)[nH]c1ccccc12	·	111	·
C[C@@H]1CN([C@H](C)CO)C(=O)c2cccc(NC(=O)Nc3ccc(C(F)(F)F)cc3)c2O[C@@H]1CN(C)Cc1ccc2c(c1)OCO2	–	104	–
C/C=C/C(O)C(C)CC(C)C(OC(=O)CCC(=O)O)C(C)/C=C/C=C/C=C(\C)C(=O)O (configuration not stated)	–	?	–
CC(C(=O)Nc1cccc2cccnc12)N1C(=O)c2ccccc2C1=O (configuration not stated)	·	–	–
C[C@@H]1CN([C@H](C)CO)C(=O)Cc2cc(NC(=O)Cc3cn(C)c4ccccc34)ccc2O[C@@H]1CN(C)Cc1ccc2c(c1)OCO2	–	–	–
Cc1nc(SCC(=O)Nc2cccc(Cl)c2Cl)nc2c1CCCC2	·	–	·
COc1ccc(NC(=O)Nc2cccc3c2O[C@H](CN(C)Cc2ccc4c(c2)OCO4)[C@H](C)CN([C@@H](C)CO)C3=O)cc1	–	–	–
CC1(C)C=CC(=O)[C@@]2(C)C1CC(=O)[C@]1(C)C2CC[C@@]2(C)[C@H](c3ccoc3)OC(=O)C3OC321 (some centres not stated)	–	–	·
CCCCCC(O)CC(O)CCc1ccc(O)c(OC)c1 (configuration not stated)	–	·	·
C[C@H]1CN([C@@H](C)CO)C(=O)Cc2cc(NC(=O)Nc3ccc(F)cc3)ccc2O[C@@H]1CN(C)CC1CCCCC1	–	99	–
COc1ccc(NC(=O)Nc2cccc3c2O[C@@H](CN(C)Cc2ccc(Oc4ccccc4)cc2)[C@H](C)CN([C@@H](C)CO)C3=O)cc1	–	91	–
CSc1nc(SCC(=O)Nc2cccc(C)c2)c2c3c(sc2n1)CCCC3	·	–	–
COC(=O)c1cccc2oc3cc(CO)cc(O)c3c(=O)c12	–	–	–
CC(=O)n1c(-c2ccc(C)cc2)cc(-c2ccc(C)cc2)c(C#N)c1=O	–	–	–
C=C[C@@]12COC(=O)C(=C)[C@@H]1[C@@H](O)[C@H](C(=C)C(=O)OC)[C@@H](O)C2	–	83	–
COC(=O)c1cc(NC(=O)CSc2nnc(N)s2)ccc1Cl	·	109.8	–
O=C1CCCC2=C1C(c1ccccc1Cl)N=C(Nc1nc3ccccc3s1)N2 (configuration not stated)	–	115.5	–
C[C@@H]1CN([C@H](C)CO)C(=O)Cc2cc(NS(C)(=O)=O)ccc2O[C@@H]1CN(C)Cc1ccc(C(F)(F)F)cc1	–	–	–
C[C@@H]1CN([C@H](C)CO)C(=O)c2cc(NC(=O)Nc3cccc4ccccc34)ccc2O[C@@H]1CN(C)C(=O)Nc1ccc(C(F)(F)F)cc1	–	–	·
Cc1ccc(Cn2nc(C)cc2C(=O)Nc2ccc(C)cc2)cc1	–	–	–
Cc1c(C(=O)C2C(=O)C(=O)N(CCN3CCOCC3)C2c2ccccn2)cnn1-c1ccccc1 (configuration not stated)	·	–	·
SMILES	Shh pathway inh	NOMO-1 viab	PD-1 reversal
Cc1ccc(C)c(N(CC(=O)Nc2ccc(I)cc2)S(C)(=O)=O)c1	·	–	–
O=C(NC1CCN(C(=O)c2c(Cl)cccc2Cl)CC1)C1CCCCC1	–	–	–
c1nncn1N=C1CCCCC1	–	–	–
CCn1c(SCC(=O)Nc2ccc(C(N)=O)cc2)nnc1-c1ccc(F)cc1	·	–	–
Cc1ccc(S(=O)(=O)Nc2ccc3c(c2)CC(=O)N([C@@H](C)CO)C[C@@H](C)[C@@H](CN(C)Cc2ccc(-c4ccccc4)cc2)O3)cc1	–	124	–
Cc1ccc(NC(=O)CCn2nc(-c3ccccc3)c3ccccc3c2=O)cc1	·	–	–
COc1ccc(NC(=O)CSc2nc3c(cc2C#N)CCCCC3)cc1OC	·	–	–
C[C@H]1CN([C@@H](C)CO)C(=O)Cc2cc(NC(=O)Nc3ccc(F)cc3)ccc2O[C@@H]1CN(C)CC1CC1	–	–	–
O=C(/C=C/c1ccc(Cl)cc1)Nc1cccc(Cl)c1	?	120	–
N#Cc1c(NC(=O)c2cc(S(=O)(=O)N3CCOCC3)cs2)sc2c1CCCC2	·	–	–
C[C@H]1CN([C@@H](C)CO)C(=O)c2cccc(NC(=O)Nc3ccccc3)c2O[C@H]1CN(C)Cc1ccc2c(c1)OCO2	–	–	–
O=C(CSc1nc(-c2ccccc2)cc(C(F)(F)F)n1)Nc1ccc2c(c1)CCC2	·	–	–
O=C(Nc1ccccc1)c1ccc(CSc2nnc(-c3ccncc3)n2-c2ccccc2)cc1	·	–	–
C[C@H](CO)N1C[C@H](C)[C@H](CN(C)Cc2ccc(Oc3ccccc3)cc2)Oc2ccc(NC(=O)Cc3ccccc3)cc2C1=O	·	–	·
C[C@H](CO)N1C[C@H](C)[C@@H](CN(C)Cc2ccc(C(=O)Nc3ccccc3N)cc2)Oc2c(NS(=O)(=O)c3ccccc3)cccc2C1=O	·	–	–
Cc1c(Cl)cccc1NC(=O)Cn1cc(C(=O)c2ccccc2)c2ccccc21	·	–	–
N#CC1CN(CCc2ccccc2)CN(CCc2ccccc2)C1	69	111	–
C[C@@H]1CN([C@H](C)CO)C(=O)Cc2cc(NS(=O)(=O)c3ccc(F)cc3)ccc2O[C@H]1CN(C)Cc1ccc(-c2ccccc2)cc1	–	89	–
C[C@H](CO)N1C[C@H](C)[C@H](CN(C)Cc2ccc(Oc3ccccc3)cc2)Oc2ccc(N(C)C)cc2CC1=O	–	–	–
C[C@H]1CN([C@@H](C)CO)C(=O)Cc2cc(N(C)C)ccc2O[C@H]1CN(C)Cc1ccc(Cl)c(Cl)c1	–	–	–
Cc1cc(C)nc(NS(=O)(=O)c2ccc(NC(=S)NC(=O)c3ccccc3)cc2)n1	·	–	·
CC1CCCC[C@H]2C(=O)C=C[C@H](O)[C@@H]2CC(=O)O1 (some centres not stated)	–	108.0	–
Cc1ccc2ccc(C(Nc3ccccn3)c3ccc(C(C)C)cc3)c(O)c2n1 (configuration not stated)	·	107.5	–
CCOc1ccccc1C(=O)Oc1c(S(=O)(=O)c2ccc(C)cc2)c(C)nn1-c1ccccc1	·	103	·
CC(C)NC(=O)Nc1cccc2c1O[C@H](CN(C)Cc1ccc(Oc3ccccc3)cc1)[C@@H](C)CN([C@H](C)CO)C2=O	–	89	–
SMILES	Shh pathway inh	NOMO-1 viab	PD-1 reversal
COC(=O)c1cccc(NC(=O)CN(c2cccc(F)c2)S(C)(=O)=O)c1C	·	98	·
CC(C)(C)NC(=O)c1ccccc1	–	–	–
CCn1c(SCC(=O)Nc2c(Cl)cc(Cl)cc2Cl)nnc1-c1ccc(OC)cc1	·	–	–
CC(C)(C)c1csc(=Nc2ccc(F)cc2F)o1	·	–	–
COc1ccc(OC)c(NS(=O)(=O)c2cccc3cccnc23)c1	·	–	–
CCOC(=O)CSc1nc2ccc(Br)cc2c(=O)n1-c1ccccc1OC	·	–	·
